# Data published in PubChem BioAssay (NCI).
# About 83,000 compounds went through this panel and 20% of them were active in at least one assay; those are over-represented in the sample as a whole.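 Activity criterion: percent growth below 10, measured after cells in 96-well plates were exposed to a single compound concentration for 48 hours.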 The source made the active and inactive calls.
# System: MDA-MB-468 breast
# Experiment: NCI-60 one-dose screen, 48 h (100 = growth as untreated, 0 = no growth, -100 = all killed)
# Settings: 10 µM unless noted
row,SMILES,growth
1,O=[N+]([O-])c1ccc(-c2nc(-c3ccccc3)c(-c3ccccc3)n2-c2ccccc2)cc1,2.29% (active)
2,C/C(=C(/c1ccc(O)cc1)c1ccc(Cl)cc1)c1ccccc1,-71.9% (active)
3,O=c1c2cc(F)ccc2sc2c(NCCCNCCO)nc3ccccc3c12,-72.8% (active)
4,COc1cc2cc(CN3CCN(c4nccc(-c5ccc6ccccc6c5)n4)CC3)c(=O)[nH]c2cc1OC,51.4% (inactive)
5,Nc1c(C(=O)Nc2cccc3c2OCCO3)sc2nc3c(cc12)C(=O)CCC3,18.7% (inactive)
6,CN(C[C@@H]1COCCO1)S(=O)(=O)Nc1ccc2ccc3ncc(-c4cnn(C)c4)cc3c(=O)c2c1,49.9% (inactive)
7,CC1=C2[C@@H](CC1)[C@]1(C)O[C@@](C(C)C)(C[C@H]1OC(=O)CO)[C@H]2OC(=O)C1CC1c1ccccc1 (stereo not given in full),93.3% (inactive)
8,c1ccc2cc(C[n+]3ccn(CCCCCCCCCCn4cc[n+](Cc5ccc6ccccc6c5)c4)c3)ccc2c1,-28.3% (active)
9,CCOC(=O)c1sc2ncnc(Nc3ccc4c(cnn4C(=O)Nc4ccc(C)c(Cl)c4)c3)c2c1C,95.1% (inactive)
10,CCOC(=O)c1c(C)nc2c(c1N)/C(=C/c1ccccn1)C(=O)N2Cc1ccccc1,-49.5% (active)
11,CCn1c(SCC(=O)Nc2cccc(C(=O)/C=C/c3ccc(C)cc3)c2)nc2ccccc2c1=O,58.7% (inactive)
12,CCOC(=O)C(=O)CC(=O)N1C(=S)NC(=O)C1CC(C)C (stereo not given),85.1% (inactive)
13,CC(C)C1=NOC(=O)C1=Cc1cn(-c2ccccc2)nc1-c1ccc(Cl)cc1,86.7% (inactive)
14,COc1c(B(O)O)cccc1-c1nc2ccc3[nH]ncc3c2c2c1CCCC2,34% (inactive)
15,CN1CCN(c2ccc(Nc3ncc(Cl)c(NC[C@@H]4CCCO4)n3)cc2)CC1,30.7% (inactive)
16,COc1ccccc1C(=O)Nc1cccc(NC(=O)c2ccoc2C)c1,14% (inactive)
17,CN1CCN(CC#CCn2c3c(c4ccccc42)C[C@]2(C)[C@H]4CC[C@@H]5[C@H]6[C@H]7OC(=O)[C@@]6(CCC7(C)C)CC[C@@]5(C)[C@]4(C)CC[C@H]2C3(C)C)CC1,93.9% (inactive)
18,COc1cc2c3c(cccc3c1)C(=O)N(CCN1CCCC1)C2=O,-3.53% (active)
19,C=C1C(=O)O[C@H]2[C@H]1CC/C(C(=O)Nc1ccc(OC)c(C(N)=O)c1O)=C\CC[C@@]1(C)O[C@@H]21,20.4% (inactive)
20,CN(C)CCCNc1c2ccc(Cl)cc2nc2c1oc1ccc(Cl)cc12,36.4% (inactive)

row,SMILES,growth
1,O=C1c2cc3c(cc2-c2c1c1ccc(Cl)cc1c(=O)n2CCCN1CCOCC1)OCO3,31.6% (inactive)
2,Cc1c[nH]c(=O)n(Cc2nnc(CCC(=O)c3nc4ccccc4[nH]3)o2)c1=O,-1.54% (active)
3,CCOC(=O)C1CN(Cc2ccccc2)C(=O)C1=O (stereo not given),106% (inactive)
4,COc1ccc2c(c1)c(CC(=O)[Se]CC#N)c(C)n2C(=O)c1ccc(Cl)cc1,-43.2% (active)
5,CC(C)CC(=O)C(CCc1ccccn1)C(C)C (stereo not given),109% (inactive)
6,CNC(=O)c1cc(Oc2ccc(NC(=O)Nc3ccc(Cl)c(OC(F)(F)F)c3)c(F)c2)ccn1,14.7% (inactive)
7,CC1(C)CCC[C@]23C(=O)O[C@](O)(C(=O)C4=C[C@@](C)(/C=C/CCCc5ccc6ccc7cccc8ccc5c6c78)CC[C@@]42O)[C@@H]13,-70% (active)
8,NC(N)=N/N=C/c1ccccc1,94.2% (inactive)
9,COc1ccc2c(c1)[nH]c(=O)c1c3cccnc3cn21,6.19% (active)
10,O=C1c2ccccc2-c2nnc(-c3ccc(Br)cc3)cc21,20.3% (inactive)
11,C[C@]12CC[C@@H]3c4cc(O)c(O)cc4CC[C@H]3[C@@H]1CC[C@@H]2O,72.1% (inactive)
12,COc1ccc(N(c2nc(-c3ccc([N+](=O)[O-])cc3)cs2)C(C)C)cc1,20.4% (inactive)
13,O=C(NCc1cccnc1)/C(=C\c1ccc(Br)cc1)S(=O)(=O)c1ccccc1,-58.9% (active)
14,O=C(O)CCNC1CCCCC1,93.1% (inactive)
15,Nc1ccc2c(c1)C(=O)NC2=O,75.4% (inactive)
16,CC(=O)Nc1nc(C(=O)N2N=C(C)/C(=C/c3ccccc3)C2=O)cs1,103% (inactive)
17,COc1cc2ncnc(Nc3ccc(F)c(Cl)c3)c2cc1NC(=O)/C=C/CN1CCCCC1,-82.2% (active)
18,CC1=C([Se]CC(OC(=O)[C@@H](CO)NC(=O)OC(C)(C)C)C(=O)NCCCCCC(=O)OCc2ccccc2)C(=O)c2ccccc2C1=O (stereo not given in full),-83.7% (active)
19,Cc1cc(N=Nc2ccc(-c3ccc(N=Nc4ccc(O)c(C(=O)O)c4)cc3)cc2)c(N)c(N=Nc2ccc(C(=O)O)cc2)c1N,92.6% (inactive)
20,COc1ccc(SC2c3cc(OC)c(OC)cc3Oc3nc(N)c(C#N)c(N)c32)cc1 (stereo not given),-40.7% (active)
